Among the data in PubChem BioAssay (Tox21) are Potency and outcome values, retold here.

Unmarked numbers belong to inactive results. Inconclusive results are not listed. Active and inactive are the calls of the source. Unless noted, calls come from the whole dose curve; as a rule, active = well fitted curve in the direction sought with a large enough effect in the repeat runs; inconclusive = weak or mixed curves; inactive = no such curve, though single readings can be large; an effect the other way counts as inactive or inconclusive.

A short description of experiment [1]: qHTS assay to identify small molecule agonists of the estrogen receptor beta (ER-beta) signaling pathway - cell viability counter screen (AID 1259380). Note: nearly all actives have a fitted effect of over 30% in size. Note: potency is the fitted concentration of half-maximal effect. The essentials: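 Steps: plate ER-beta-UAS-bla HEK293T cells, rest 6 hr; add compounds in DMSO; incubate 16 hr at 37C, 5% CO2; add FRET substrate 2 hr; add CellTiter-Glo, wait 30 min at room temperature; read luminescence.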

The nature of experiment [2]: qHTS assay to identify small molecule antagonists of the estrogen receptor beta (ER-beta) signaling pathway - cell viability counter screen (AID 1259382). Note: nearly all actives have a fitted effect of over 55% in size. Note: potency is the fitted concentration of half-maximal effect. The gist of the method:
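Viability is scored by CellTiter-Glo luminescence (30 min, room temperature) in ER-beta-UAS-bla HEK293T wells already read for reporter fluorescence. Compound exposure lasts 16 hr at 37C alongside 1nM 17-beta-estradiol in charcoal-stripped serum medium.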
A general note: qHTS replaces the single test concentration by a dilution series.

Experiment [3] addresses Estrogen receptor (Homo sapiens) (UniProt P03372). The experiment in a line: qHTS assay to identify small molecule agonists of the estrogen receptor alpha (ER-alpha) signaling pathway in the presence of an antagonist (AID 1259383; calls by dose curve; note: top concentration of the series differs between compounds; nearly all actives have a fitted effect of over 15% in size). The gist of the method: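 Readout was ERE-driven luciferase luminescence in VM7Luc4E2 cells, which express full-length ER-alpha endogenously. Compounds were tested at 15 concentrations for 22hr alongside 10.0nM ICI-182,780 (final concentration).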

Experiment [4] is described as follows: qHTS assay to identify small molecule agonists or antagonists of the thyroid stimulating hormone receptor (TSHR) signaling pathway - wild type cell line counter screen (AID 1259384; calls by dose curve). The essentials: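 Wild-type HEK293 cells were plated 18 h at 37 C/5% CO2, pin-dosed with compound plus Ro20-1724 medium, held 30 min at room temperature, then given cAMP-d2 and anti-cAMP-cryptate; fluorescence was read after 1 h. Fifteen concentrations, triplicate.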

Experiment [5] concerns the target Thyrotropin receptor (Homo sapiens) (UniProt P16473). The experiment in a line: qHTS assay to identify small molecule antagonists of the thyroid stimulating hormone receptor (TSHR) signaling pathway (AID 1259385; calls by dose curve; note: nearly all actives have a fitted effect of over 20% in size). The essentials:
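TSHR-HEK293 cells were plated and held 18 h at 37C/5% CO2, then given compound plus Ro20-1724 and stimulated with TSH at 1.5 ng/mL final. After 30 min at room temperature, cAMP was detected with cAMP-d2/anti-cAMP-cryptate (1 h) by fluorescence.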

The nature of experiment [6]: qHTS assay to identify small molecule agonists of the estrogen receptor alpha (ER-alpha) signaling pathway in the presence of an antagonist - cell viability counter screen (AID 1259386).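 Note: series mostly up to about 92 µM; cells exposed to compounds for 22 h at 37 °C before the viability read; nearly all actives have a fitted effect of over 30% in size.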 The essentials:
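In this counter screen, compound effects on VM7Luc4E2 viability were tested in the presence of the antagonist ICI-182,780 at 10.0nM final. Compounds were dosed at 15 concentrations, exposure lasted 22hr, and the CellTiter-Fluor signal was read.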

Experiment [7] in a line: qHTS assay to identify small molecule antagonists of the progesterone receptor (PR) signaling pathway - cell viability counter screen (AID 1346798). Note: series mostly up to about 92 µM; nearly all actives have a fitted effect of over 50% in size. The essentials: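 PR-UAS-bla HEK293T cells, 3,000/well in 2% charcoal-stripped FBS medium, dosed with compounds plus R5020 agonist and incubated 16 h at 37C. Viability then measured in the same wells by CellTiter-Glo luminescence after 30 min at RT.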

Experiment [8] can be described thus: qHTS assay to identify small molecule agonists of the progesterone receptor (PR) signaling pathway - cell viability counter screen (AID 1346799; calls by dose curve; note: nearly all actives have a fitted effect of over 45% in size). The essentials: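 Counter screen in the PR-UAS-bla HEK293T wells (2% charcoal-stripped FBS, 16 h compound exposure at 37 C) after the bla read. CellTiter-Glo added, 30 min at room temperature, luminescence read as cell viability.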

Experiment [9] is described as follows: qHTS assay to identify small molecule antagonists of the TGF-beta/Smad signaling pathway - cell viability counter screen (AID 1346824). Note: nearly all actives have a fitted effect of over 50% in size. The essentials:
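SBE-bla HEK 293T cells were plated overnight at 37 C, then given compounds in DMSO plus TGF-beta1 (added as 0.25 ng/mL solution) for 5 hr. After the bla read, CellTiter-Glo was added to the same wells and luminescence read after 30 min at room temperature.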

A short description of experiment [10]: qHTS assay to identify small molecule agonists of the TGF-beta/Smad signaling pathway - cell viability counter screen (AID 1346829). Note: top concentration of the series differs between compounds; nearly all actives have a fitted effect of over 45% in size. The essentials: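 SBE-bla HEK 293T cells plated overnight, compound exposure 5 hr at 37 C. Viability read in the same wells by CellTiter-Glo luminescence after 30 min at room temperature, following the beta-lactamase read.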
The target in experiment [11] is Thyrotropin-releasing hormone receptor (Homo sapiens) (UniProt P34981). Kind of experiment: qHTS assay to identify small molecule antagonists of the thyrotropin-releasing hormone receptor (TRHR) signaling pathway (AID 1346877; active = well fitted inhibition curve with a large enough effect in the repeat runs, not every such curve was filed as active; note: series mostly up to about 51 µM). The gist of the method:
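Kinetic fluorescence (3 min, 1 s resolution) following stimulation with TRH at 1 nM final; HEK293 cells bearing human TRHR; 5 min compound preincubation at RT; concentration-response over 15 points, triplicates.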

Experiment [12] shares this target. Kind of experiment: qHTS assay to identify small molecule agonists of the thyrotropin-releasing hormone receptor (TRHR) signaling pathway (AID 1346891; calls by dose curve; note: series mostly up to about 58 µM). The gist of the method: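 HEK293 cells expressing TRHR plated 18 h at 37 C/5% CO2, calcium dye-loaded 2 h at 37 C, then compound added (agonist mode); kinetic calcium fluorescence read 3 min at 1 s intervals; 15 concentrations in triplicate.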

Experiment [13] is described as follows: Human pregnane X receptor (PXR) small molecule agonists, qHTS cell viability counter screen (AID 1346977). Note: nearly all actives have a fitted effect of over 50% in size. Note: potency is the fitted concentration of half-maximal effect. The essentials:
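PXR-Luc HepG2 cells (2,000/well, 5% charcoal-stripped FBS) preincubated 5 hr, then exposed to compounds 24 hr at 37 C. Viability read in the same wells by CellTiter-Fluor fluorescence, reagent added at 23 hr, 1 hr incubation.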

Experiment [14] can be described thus: qHTS assay to identify small molecule agonists of the androgen receptor (AR) signaling pathway in the presence of an antagonist - cell viability counter screen (AID 1259379).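 Note: MDA-kb2 human breast cancer cells carrying an MMTV luciferase reporter; series mostly up to about 92 µM; nearly all actives have a fitted effect of over 25% in size.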 The gist of the method: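 Nilutamide-containing (3.0uM final) MDA-kb2 cultures, 3,000 cells/well, were treated with compounds across 15 concentrations. After 16 hr at 37C with no CO2, cell viability was determined by CellTiter-Fluor fluorescence in the luciferase assay wells.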

Experiment [15] has as its target Progesterone receptor (Homo sapiens) (UniProt P06401). The experiment in a line: qHTS assay to identify small molecule agonists of the progesterone receptor (PR) signaling pathway (AID 1346784; calls by dose curve; note: nearly all actives have a fitted effect of over 30% in size). The essentials:
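PR-UAS-bla HEK 293T cells (beta-lactamase reporter under UAS) in 2% charcoal-stripped FBS, dosed with 23 nL compound after 6 hr, incubated 16hr at 37C. LiveBLAzer B/G FRET substrate added, fluorescence read after 2 hours.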

Experiment [16] shares this target. Kind of experiment: qHTS assay to identify small molecule antagonists of the progesterone receptor (PR) signaling pathway (AID 1346795; active = well fitted inhibition curve with a large enough effect in the signal ratio in the repeat runs, not every such curve was filed as active; the % refers to the signal ratio). The gist of the method:
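PR-UAS-bla HEK293T cells with beta-lactamase reporter under UAS control, in 2% charcoal-stripped FBS, treated with compounds plus 1 nM promegestone (R5020, final) for 16 hr at 37C. Read-out: FRET beta-lactamase substrate fluorescence after 2 hr at room temperature.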

Experiment [17] is described as follows: qHTS assay to identify small molecule agonists of the TGF-beta/Smad signaling pathway (AID 1346859; active = well fitted activation curve with a large enough effect in the signal ratio in the repeat runs, not every such curve was filed as active; the % refers to the signal ratio; note: series mostly up to about 77 µM). The gist of the method: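 SBE-bla HEK293T cells plated overnight, then compound exposure for 5 h at 37 C. Beta-lactamase reporter read with LiveBLAzer B/G FRET substrate after 2 h at room temperature, fluorescence at 405 nm excitation, 460/530 nm emission.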

For experiment [18], the target named is Androgen receptor (Homo sapiens) (UniProt P10275). Kind of experiment: qHTS assay to identify small molecule agonists of the androgen receptor (AR) signaling pathway in the presence of an antagonist (AID 1259381; calls by dose curve; note: nearly all actives have a fitted effect of over 15% in size). The essentials:
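Reporter-gene luminescence from MDA-kb2 cells exposed 16hr at 37C (0% CO2) to 15-point compound titrations with 3.0uM final nilutamide as AR antagonist.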

Chain of Thyrotropin receptor (Homo sapiens) (P16473 whole entry, looked up): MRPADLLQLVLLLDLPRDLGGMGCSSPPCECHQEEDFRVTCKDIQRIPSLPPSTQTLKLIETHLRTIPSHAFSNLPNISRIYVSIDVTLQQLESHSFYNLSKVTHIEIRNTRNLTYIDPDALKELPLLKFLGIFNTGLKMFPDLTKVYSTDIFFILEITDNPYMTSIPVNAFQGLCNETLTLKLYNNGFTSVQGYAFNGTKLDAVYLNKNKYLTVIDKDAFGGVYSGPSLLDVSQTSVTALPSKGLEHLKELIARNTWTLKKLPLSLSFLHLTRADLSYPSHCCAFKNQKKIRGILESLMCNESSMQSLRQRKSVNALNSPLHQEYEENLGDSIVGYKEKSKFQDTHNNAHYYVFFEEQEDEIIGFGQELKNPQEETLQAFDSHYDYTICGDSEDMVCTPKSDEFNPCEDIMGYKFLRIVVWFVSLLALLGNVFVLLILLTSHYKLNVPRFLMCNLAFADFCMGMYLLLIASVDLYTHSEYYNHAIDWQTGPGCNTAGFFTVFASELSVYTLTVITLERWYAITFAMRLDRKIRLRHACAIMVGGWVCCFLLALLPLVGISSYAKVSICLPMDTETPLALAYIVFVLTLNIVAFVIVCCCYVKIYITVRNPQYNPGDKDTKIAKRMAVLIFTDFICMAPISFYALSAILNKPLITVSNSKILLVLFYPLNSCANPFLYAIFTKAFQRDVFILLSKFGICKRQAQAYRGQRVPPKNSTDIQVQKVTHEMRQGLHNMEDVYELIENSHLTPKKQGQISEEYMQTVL
Chain of Thyrotropin-releasing hormone receptor (Homo sapiens) (P34981 whole entry, looked up): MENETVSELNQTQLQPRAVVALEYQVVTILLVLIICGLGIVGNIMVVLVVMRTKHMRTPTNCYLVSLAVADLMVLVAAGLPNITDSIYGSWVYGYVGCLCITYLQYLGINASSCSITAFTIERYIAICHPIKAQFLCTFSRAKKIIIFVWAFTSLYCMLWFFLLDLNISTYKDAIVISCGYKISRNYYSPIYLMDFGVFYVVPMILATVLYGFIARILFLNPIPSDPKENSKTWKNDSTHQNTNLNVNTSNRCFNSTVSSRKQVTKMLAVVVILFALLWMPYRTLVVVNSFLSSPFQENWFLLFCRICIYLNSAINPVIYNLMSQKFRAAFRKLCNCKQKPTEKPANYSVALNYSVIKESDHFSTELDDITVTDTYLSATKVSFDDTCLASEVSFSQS
Chain of Progesterone receptor (Homo sapiens) (P06401 whole entry, looked up): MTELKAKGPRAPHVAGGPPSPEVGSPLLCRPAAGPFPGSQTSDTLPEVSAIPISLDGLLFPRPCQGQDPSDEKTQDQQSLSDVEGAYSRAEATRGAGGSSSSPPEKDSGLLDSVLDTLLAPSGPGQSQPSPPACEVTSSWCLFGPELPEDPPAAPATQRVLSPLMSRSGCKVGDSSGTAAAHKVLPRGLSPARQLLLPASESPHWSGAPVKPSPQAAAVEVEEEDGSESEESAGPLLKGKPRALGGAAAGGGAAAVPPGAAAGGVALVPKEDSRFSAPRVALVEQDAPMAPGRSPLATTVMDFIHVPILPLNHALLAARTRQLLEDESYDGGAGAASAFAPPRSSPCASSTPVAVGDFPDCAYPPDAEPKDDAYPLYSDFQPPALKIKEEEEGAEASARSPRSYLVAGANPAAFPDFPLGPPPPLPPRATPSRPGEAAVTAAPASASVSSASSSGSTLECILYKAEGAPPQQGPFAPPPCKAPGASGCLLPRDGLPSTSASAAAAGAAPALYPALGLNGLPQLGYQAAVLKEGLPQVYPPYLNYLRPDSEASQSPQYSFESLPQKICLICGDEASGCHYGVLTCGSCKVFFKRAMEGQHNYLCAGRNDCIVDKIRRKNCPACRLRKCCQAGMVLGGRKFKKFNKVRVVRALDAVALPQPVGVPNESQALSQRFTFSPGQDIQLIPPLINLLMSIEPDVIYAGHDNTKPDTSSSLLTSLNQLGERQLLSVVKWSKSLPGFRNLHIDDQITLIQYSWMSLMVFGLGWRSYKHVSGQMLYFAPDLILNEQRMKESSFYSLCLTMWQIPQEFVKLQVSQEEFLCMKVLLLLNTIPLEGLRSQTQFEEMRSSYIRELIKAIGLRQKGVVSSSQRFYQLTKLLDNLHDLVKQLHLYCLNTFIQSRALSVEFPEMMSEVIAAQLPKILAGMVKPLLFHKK
Chain of Estrogen receptor (Homo sapiens) (P03372 whole entry, looked up): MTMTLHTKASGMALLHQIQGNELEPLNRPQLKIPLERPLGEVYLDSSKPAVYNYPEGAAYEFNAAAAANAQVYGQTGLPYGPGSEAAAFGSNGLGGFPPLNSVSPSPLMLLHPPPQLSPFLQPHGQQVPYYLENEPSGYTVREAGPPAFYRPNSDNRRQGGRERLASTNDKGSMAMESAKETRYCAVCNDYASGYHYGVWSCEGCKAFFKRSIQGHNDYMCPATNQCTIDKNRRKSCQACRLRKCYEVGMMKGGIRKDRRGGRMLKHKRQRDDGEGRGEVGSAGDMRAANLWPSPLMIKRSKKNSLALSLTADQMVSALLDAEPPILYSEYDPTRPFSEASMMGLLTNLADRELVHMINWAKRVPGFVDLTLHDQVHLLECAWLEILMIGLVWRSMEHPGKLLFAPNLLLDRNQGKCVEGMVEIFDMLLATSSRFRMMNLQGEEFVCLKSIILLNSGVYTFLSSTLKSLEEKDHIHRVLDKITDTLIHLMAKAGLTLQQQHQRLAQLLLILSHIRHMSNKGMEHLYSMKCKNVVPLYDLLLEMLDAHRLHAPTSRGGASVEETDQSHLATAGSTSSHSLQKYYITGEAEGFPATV
Chain of Androgen receptor (Homo sapiens) (P10275 whole entry, looked up): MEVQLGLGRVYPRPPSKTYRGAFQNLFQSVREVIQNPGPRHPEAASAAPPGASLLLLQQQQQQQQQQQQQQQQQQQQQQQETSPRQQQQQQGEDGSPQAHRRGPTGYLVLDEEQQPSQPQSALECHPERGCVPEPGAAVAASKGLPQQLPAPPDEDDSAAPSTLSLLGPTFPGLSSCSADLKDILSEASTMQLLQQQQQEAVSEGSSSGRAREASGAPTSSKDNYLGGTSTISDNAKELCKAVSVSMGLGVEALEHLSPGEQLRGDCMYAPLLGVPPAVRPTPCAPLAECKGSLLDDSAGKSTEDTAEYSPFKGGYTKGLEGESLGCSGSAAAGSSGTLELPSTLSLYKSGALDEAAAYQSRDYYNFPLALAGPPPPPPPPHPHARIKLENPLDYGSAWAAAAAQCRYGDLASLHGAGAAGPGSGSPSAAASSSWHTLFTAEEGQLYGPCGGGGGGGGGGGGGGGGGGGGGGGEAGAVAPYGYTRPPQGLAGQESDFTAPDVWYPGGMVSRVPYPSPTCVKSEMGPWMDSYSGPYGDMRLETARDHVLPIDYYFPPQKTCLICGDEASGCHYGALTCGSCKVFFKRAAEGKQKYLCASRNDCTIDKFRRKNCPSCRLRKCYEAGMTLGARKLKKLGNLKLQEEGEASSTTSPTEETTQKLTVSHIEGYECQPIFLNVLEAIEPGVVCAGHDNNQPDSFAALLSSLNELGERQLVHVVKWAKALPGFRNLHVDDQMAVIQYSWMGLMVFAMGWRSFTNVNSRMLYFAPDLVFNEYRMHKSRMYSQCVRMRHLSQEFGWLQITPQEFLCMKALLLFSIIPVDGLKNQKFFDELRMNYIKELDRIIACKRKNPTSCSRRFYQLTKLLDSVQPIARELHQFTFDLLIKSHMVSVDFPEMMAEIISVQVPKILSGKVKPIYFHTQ

`C=C(CC)C(=O)c1ccc(OCC(=O)O)c(Cl)c1Cl`: the Potency in [1] was 48.2 µM (active); in [2], 60.7 µM (active); in experiment [13], 43 µM (active). Moreover, the Potency result in experiment [3], in experiment [5], in experiment [6], in [7], in experiment [8] and in experiment [9] was “inactive” in each case. Also, the Potency entry in experiment [10] and in experiment [11] was “inactive” each time. The compound was called inactive in experiment [4] and in experiment [12].

Turning to `CCN(CCN)c1cccc(C)c1`, the Potency entry in experiment [14], in experiment [3], in experiment [5], in experiment [6], in experiment [15] and in [16] was “inactive” each time. Moreover, the Potency entry in experiment [7], in experiment [8], in [9], in experiment [10] and in experiment [11] was “inactive” each time. Moreover, the compound was classed as inactive in [4] and in [12].

In the case of `CN(C)Cc1cc(C(C)(C)C)c(O)c(C(C)(C)C)c1`, the compound was called inactive in experiment [4]. The Potency entry in [6], in experiment [15], in [9], in [17] and in [13] was “inactive” each time.

Regarding `CCCCC/C=C\C/C=C\CCCCCCCC(=O)O`, the Potency result in experiment [14], in [3], in [5], in [6], in [16] and in [7] was “inactive” in each case. Further, the Potency entry in experiment [9], in [10], in experiment [11] and in experiment [13] was “inactive” throughout. For the same compound, the outcome in experiment [4] and in [12] was inactive.

For `Cc1cccc(C(=O)O)c1O`, the Potency result in [1], in experiment [2], in experiment [3], in [5], in experiment [6] and in [15] was “inactive” throughout. Moreover, the Potency entry in experiment [16], in experiment [7], in experiment [9], in experiment [10], in experiment [17] and in [11] was “inactive” throughout. In addition, the Potency result in experiment [13] was “inactive”. Also, the call in [4] and in [12] was inactive.

As to `O=c1c(O)c(-c2ccc(O)cc2O)oc2cc(O)cc(O)c12`, the Potency entry in [1], in experiment [2], in experiment [3], in experiment [5], in experiment [15] and in [7] was “inactive” each time. The Potency result in [8], in experiment [9], in experiment [10] and in [11] was “inactive” in each case. In addition, in experiment [12], the outcome was inactive.

On to `c1ccsc1`, for which the Potency result in experiment [1], in experiment [2], in experiment [3], in [5], in [6] and in [15] was “inactive” in each case. Besides, the Potency result in experiment [16], in [7], in experiment [9], in experiment [10], in [17] and in experiment [11] was “inactive” in each case. In addition, the Potency result in experiment [13] is “inactive”. Moreover, the result in experiment [18], in [4] and in experiment [12] was inactive.

For the compound `CCC(C)n1ncn(-c2ccc(N3CCN(c4ccc(OC[C@H]5CO[C@](Cn6cncn6)(c6ccc(Cl)cc6Cl)O5)cc4)CC3)cc2)c1=O` (some centres undefined), the Potency result in experiment [2], in experiment [3], in experiment [5], in experiment [6], in [15] and in experiment [16] was “inactive” throughout. For the same compound, the Potency result in [9], in experiment [10] and in [11] was “inactive” each time. Further, the call in experiment [4] and in experiment [12] was inactive.

On to `Cc1c(N)cccc1C(F)(F)F`, for which the Potency result in experiment [1], in experiment [2], in experiment [5], in experiment [6], in experiment [15] and in [16] was “inactive” each time. Further, the Potency result in experiment [9], in experiment [10], in experiment [17], in [11] and in [13] was “inactive” throughout. Moreover, the result in experiment [18], in [4] and in experiment [12] was inactive.

As for `O=c1oc2cc(O)ccc2c2oc3cc(O)ccc3c12`, in experiment [1], the Potency was 37 µM (active). Moreover, the Potency result in experiment [6], in [15], in [7], in experiment [8], in experiment [9] and in experiment [10] was “inactive” each time. For the same compound, the Potency result in experiment [11] and in experiment [13] was “inactive” in each case. In addition, the compound was classed as inactive in [12].

As for `CCC(=O)C(=O)CC`, the Potency entry in [1], in experiment [5], in experiment [6], in experiment [15], in experiment [16] and in [7] was “inactive” each time. In addition, the Potency entry in experiment [9], in experiment [10], in [17] and in experiment [11] was “inactive” in each case. Besides, the result in experiment [4] and in experiment [12] was inactive.

Turning to `COC(=O)Nc1nc2ccc(C(=O)c3ccccc3)cc2[nH]1`, the result in [18], in experiment [4] and in [12] was inactive. Moreover, the Potency entry in [2], in experiment [3], in experiment [6], in [15], in experiment [9] and in [10] was “inactive” in each case. Also, the Potency result in [11] and in [13] was “inactive” in each case.
